This note sets out measurements from PubChem BioAssay (EPA / NIEHS).

Active and inactive are the calls of the source. How the source made its calls: active means hit-call score of the fitted dose curve at least 0.9, where 1 is the maximum; inactive means score below 0.9.

The term AC50 denotes the concentration at which the activity in the assay is half-maximal.

Common to all, as to conditions: mRNA level, 48 h; actives raise or lower the signal
Read-out in experiment [1]: Interleukin 6 Receptor (IL6R), IL6R (gene 3570)
The experiment can be described thus: LTEA_HepaRG_IL6R: Life Technologies and Expression Analysis (LTEA) Assay for Interleukin 6 Receptor (IL6R) using HepaRG (AID 2283510). The method in brief: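 Concentration-response in human liver HepaRG cells: eight concentrations from 100 uM downward by half-logs, 48 h exposure, 0.5% DMSO vehicle. IL6R mRNA change measured by qRT-PCR and fitted in both directions relative to vehicle.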

Read-out in experiment [2]: Potassium channel subfamily K member 1 (KCNK1), KCNK1 (gene 3775)
The experiment can be described thus: LTEA_HepaRG_KCNK1: Life Technologies and Expression Analysis (LTEA) Assay for Potassium channel subfamily K member 1 (KCNK1) using HepaRG (AID 2283511). A digest of the protocol: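 Differentiated human HepaRG cells in serum-free induction medium were exposed in duplicate for 48 h to 8 half-log concentrations up to 100 uM in 0.5% DMSO. KCNK1 mRNA was measured by TaqMan qRT-PCR, normalized to ACTB, GAPDH and POLR2A, and fitted bidirectionally versus DMSO.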

Read-out in experiment [3]: Keratin 19 (KRT19), KRT19 (gene 3880)
Put plainly: LTEA_HepaRG_KRT19: Life Technologies and Expression Analysis (LTEA) Assay for Keratin 19 (KRT19) using HepaRG (AID 2283512). A digest of the protocol:
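Differentiated HepaRG cells in serum-free induction medium, exposed 48 h in duplicate to 8 half-log concentrations up to 100 uM in 0.5% DMSO. KRT19 mRNA by qRT-PCR, normalized to ACTB, GAPDH, POLR2A; bidirectional fit vs DMSO.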

Read-out in experiment [4]: JUN Transcription Factor, JUN (gene 3725)
Put plainly: LTEA_HepaRG_JUN: Life Technologies and Expression Analysis (LTEA) Assay for JUN Transcription Factor using HepaRG (AID 2283513). A digest of the protocol:
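Human HepaRG liver cells receive test chemicals in 0.5% DMSO for 48 h across an eight-point range topping at 100 uM. Expression changes in JUN are scored in both directions against the DMSO vehicle.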

Read-out in experiment [5]: Lipase C (LIPC), LIPC (gene 3990)
Put plainly: LTEA_HepaRG_LIPC: Life Technologies and Expression Analysis (LTEA) Assay for Lipase C (LIPC) using HepaRG (AID 2283514). The method in brief:
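Differentiated human HepaRG cells in serum-free induction medium were exposed in duplicate for 48 h to eight concentrations (top 100 uM, half-log steps, 0.5% DMSO). LIPC mRNA was quantified by TaqMan qRT-PCR, normalized to ACTB, GAPDH and POLR2A, with bidirectional fitting versus DMSO.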

Read-out in experiment [6]: Lipoprotein lipase (LPL), LPL (gene 4023)
The experiment can be described thus: LTEA_HepaRG_LPL: Life Technologies and Expression Analysis (LTEA) Assay for Lipoprotein lipase (LPL) using HepaRG (AID 2283515). A digest of the protocol:
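Differentiated human HepaRG cells in serum-free induction medium were exposed in duplicate for 48 h to eight half-log concentrations (top 100 uM) in 0.5% DMSO. LPL mRNA was quantified by TaqMan qRT-PCR, normalized to ACTB, GAPDH and POLR2A.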

Read-out in experiment [7]: MicroRNA 122 (MIR122), gene 406906
Put plainly: LTEA_HepaRG_MIR122: Life Technologies and Expression Analysis (LTEA) Assay for MicroRNA 122 (MIR122) using HepaRG (AID 2283516). Further: the transcript read is the microRNA miR-122. A digest of the protocol:
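HepaRG, 48 h exposure, 8-pt half-log from 100 uM, 0.5% DMSO; TaqMan qRT-PCR; bidirectional fit vs DMSO.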

Read-out in experiment [8]: matrix metalloproteinase-10 (MMP10), MMP10 (gene 4319)
Put plainly: LTEA_HepaRG_MMP10: Life Technologies and Expression Analysis (LTEA) Assay for matrix metalloproteinase-10 (MMP10) using HepaRG (AID 2283517). The method in brief:
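HepaRG, collagen I, ~100,000 cells/well; serum-free induction medium; 48 h exposure, duplicate, 8-pt half-log to 100 uM, 0.5% DMSO. Readout: TaqMan qRT-PCR, normalized to ACTB/GAPDH/POLR2A; bidirectional fit vs DMSO.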

Read-out in a further experiment: MYC, MYC (gene 4609)
Put plainly: LTEA_HepaRG_MYC: Life Technologies and Expression Analysis (LTEA) Assay for MYC using HepaRG (AID 2283518). A digest of the protocol:
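Differentiated HepaRG cells exposed 48 h in serum-free induction medium to 8 concentrations (top 100 uM, half-log steps; 0.5% DMSO), duplicate. MYC mRNA measured by Fluidigm qRT-PCR, normalized to ACTB, GAPDH, POLR2A; bidirectional fit versus DMSO.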

Read-out in experiment [9]: matrix metalloproteinase-3 (MMP3), MMP3 (gene 4314)
The experiment can be described thus: LTEA_HepaRG_MMP3: Life Technologies and Expression Analysis (LTEA) Assay for matrix metalloproteinase-3 (MMP3) using HepaRG (AID 2283519). The method in brief:
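Differentiated human HepaRG cells, plated 48 h on collagen I, were exposed in duplicate for 48 h in serum-free induction medium to eight half-log concentrations up to 100 uM in 0.5% DMSO. MMP3 mRNA was quantified by TaqMan qRT-PCR, normalised to ACTB, GAPDH and POLR2A.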

Read-out in experiment [10]: Paternally Expressed 10 (PEG10), PEG10 (gene 23089)
The experiment can be described thus: LTEA_HepaRG_PEG10: Life Technologies and Expression Analysis (LTEA) Assay for Paternally Expressed 10 (PEG10) using HepaRG (AID 2283520). A digest of the protocol:
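Chemicals tested on HepaRG cells for 48 h, highest concentration 100 uM. PEG10 expression assessed by qRT-PCR relative to DMSO control.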

Read-out in experiment [11]: Protein phosphatase 2A (PPP2R4), PTPA (gene 5524)
The experiment can be described thus: LTEA_HepaRG_PPP2R4: Life Technologies and Expression Analysis (LTEA) Assay for Protein phosphatase 2A (PPP2R4) using HepaRG (AID 2283522). The method in brief:
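Gene-expression endpoint in HepaRG hepatic cells: 48 h treatment across eight half-log concentrations up to 100 uM in 0.5% DMSO. PPP2R4 mRNA by qRT-PCR, normalized to three endogenous control genes.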

Read-out in experiment [12]: Phosphatase and tensin (PTEN), PTEN (gene 5728)
The experiment can be described thus: LTEA_HepaRG_PTEN: Life Technologies and Expression Analysis (LTEA) Assay for Phosphatase and tensin (PTEN) using HepaRG (AID 2283523). The method in brief: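 Differentiated human HepaRG cells, plated 48 h then switched to serum-free induction medium, were exposed in duplicate for 48 h to eight half-log concentrations up to 100 uM in 0.5% DMSO. PTEN mRNA measured by TaqMan qRT-PCR, normalized to ACTB/GAPDH/POLR2A, bidirectional fit versus DMSO.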

Read-out in experiment [13]: solute carrier (SLC22A1), SLC22A1 (gene 6580)
Put plainly: LTEA_HepaRG_SLC22A1: Life Technologies and Expression Analysis (LTEA) Assay for solute carrier (SLC22A1) using HepaRG (AID 2283524). A digest of the protocol: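 Human HepaRG cells were plated 48 h, switched to serum-free induction medium, then exposed in duplicate for 48 h to 8-point half-log series from 100 uM in 0.5% DMSO. SLC22A1 mRNA measured by qRT-PCR, normalized to ACTB/GAPDH/POLR2A, fitted bidirectionally versus DMSO.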

Read-out in experiment [14]: Pyruvate Dehydrogenase Kinase 4 (PDK4), PDK4 (gene 5166)
Put plainly: LTEA_HepaRG_PDK4: Life Technologies and Expression Analysis (LTEA) Assay for Pyruvate Dehydrogenase Kinase 4 (PDK4) using HepaRG (AID 2283525). The method in brief: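 Differentiated human HepaRG cells, pre-cultured 48 h, were exposed in duplicate for 48 h in serum-free induction medium to eight half-log concentrations up to 100 uM in 0.5% DMSO. PDK4 mRNA was quantified by qRT-PCR, normalized to ACTB, GAPDH and POLR2A, bidirectional fitting versus DMSO.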

Read-out in experiment [15]: NAD(P)H dehydrogenase [quinone] 1 (NQO1), NQO1 (gene 1728)
The experiment can be described thus: LTEA_HepaRG_NQO1: Life Technologies and Expression Analysis (LTEA) Assay for NAD(P)H dehydrogenase [quinone] 1 (NQO1) using HepaRG (AID 2283526). The method in brief:
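Human HepaRG hepatic cells received chemicals for 48 h in serum-free induction medium with 0.5% DMSO, up to 100 uM. Expression was assessed by TaqMan qRT-PCR against housekeeping controls and fitted bidirectionally against DMSO.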

Read-out in experiment [16]: Nuclear factor erythroid 2-related factor 2 (Homo sapiens) (UniProt Q16236)
Put plainly: LTEA_HepaRG_NFE2L2: Life Technologies and Expression Analysis (LTEA) Assay for Nuclear factor erythroid 2-related factor 2 (NFE2L2) Transcription Factor using HepaRG (AID 2283527).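 Further: TaqMan qRT-PCR transcript level normalised to ACTB GAPDH and POLR2A housekeeping genes.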 A digest of the protocol: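 Differentiated human HepaRG cells in serum-free induction medium were exposed for 48 h to eight concentrations (top 100 uM, half-log dilutions, 0.5% DMSO), in duplicate. NFE2L2 mRNA was quantified by TaqMan qRT-PCR, normalized to ACTB, GAPDH and POLR2A, with bidirectional fitting versus DMSO.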

Read-out in experiment [17]: succinate dehydrogenase complex iron sulfur subunit B (SDHB), SDHB (gene 6390)
The experiment can be described thus: LTEA_HepaRG_SDHB: Life Technologies and Expression Analysis (LTEA) Assay for succinate dehydrogenase complex iron sulfur subunit B (SDHB) using HepaRG (AID 2283528). A digest of the protocol: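 Readout is SDHB transcript level by qRT-PCR, normalised to three housekeeping genes and fitted bidirectionally against 0.5% DMSO vehicle. Human HepaRG cells were treated for 48 h at up to 100 uM.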

Read-out in experiment [18]: Signal transducer and activator of transcription 3 (Homo sapiens) (UniProt P40763)
The experiment can be described thus: LTEA_HepaRG_STAT3: Life Technologies and Expression Analysis (LTEA) Assay for Signal transducer and activator of transcription (STAT3) using HepaRG (AID 2283529). A digest of the protocol: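 Differentiated human HepaRG cells in serum-free induction medium were exposed in duplicate for 48 h to eight half-log concentrations up to 100 uM in 0.5% DMSO. STAT3 mRNA was quantified by TaqMan qRT-PCR, normalized to ACTB, GAPDH and POLR2A, and fitted bidirectionally against DMSO.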

Nuclear factor erythroid 2-related factor 2 (Homo sapiens), sequence (Q16236 whole entry, looked up): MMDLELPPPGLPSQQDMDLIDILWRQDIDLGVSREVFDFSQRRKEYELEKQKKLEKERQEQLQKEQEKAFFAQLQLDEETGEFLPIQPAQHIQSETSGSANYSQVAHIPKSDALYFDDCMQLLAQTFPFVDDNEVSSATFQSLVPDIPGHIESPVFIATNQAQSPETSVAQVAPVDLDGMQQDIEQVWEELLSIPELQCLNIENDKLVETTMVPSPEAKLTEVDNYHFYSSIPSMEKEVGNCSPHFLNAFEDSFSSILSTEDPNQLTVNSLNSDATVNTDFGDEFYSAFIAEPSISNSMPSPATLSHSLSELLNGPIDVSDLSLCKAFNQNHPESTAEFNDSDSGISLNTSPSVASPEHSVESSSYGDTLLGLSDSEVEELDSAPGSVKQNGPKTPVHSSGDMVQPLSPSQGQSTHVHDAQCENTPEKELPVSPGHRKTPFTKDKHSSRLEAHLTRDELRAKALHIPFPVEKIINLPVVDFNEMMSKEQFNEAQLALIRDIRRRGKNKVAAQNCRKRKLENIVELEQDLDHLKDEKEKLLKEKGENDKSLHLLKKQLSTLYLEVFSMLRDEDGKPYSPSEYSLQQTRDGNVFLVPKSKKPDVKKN
Signal transducer and activator of transcription 3 (Homo sapiens), sequence (P40763 whole entry, looked up): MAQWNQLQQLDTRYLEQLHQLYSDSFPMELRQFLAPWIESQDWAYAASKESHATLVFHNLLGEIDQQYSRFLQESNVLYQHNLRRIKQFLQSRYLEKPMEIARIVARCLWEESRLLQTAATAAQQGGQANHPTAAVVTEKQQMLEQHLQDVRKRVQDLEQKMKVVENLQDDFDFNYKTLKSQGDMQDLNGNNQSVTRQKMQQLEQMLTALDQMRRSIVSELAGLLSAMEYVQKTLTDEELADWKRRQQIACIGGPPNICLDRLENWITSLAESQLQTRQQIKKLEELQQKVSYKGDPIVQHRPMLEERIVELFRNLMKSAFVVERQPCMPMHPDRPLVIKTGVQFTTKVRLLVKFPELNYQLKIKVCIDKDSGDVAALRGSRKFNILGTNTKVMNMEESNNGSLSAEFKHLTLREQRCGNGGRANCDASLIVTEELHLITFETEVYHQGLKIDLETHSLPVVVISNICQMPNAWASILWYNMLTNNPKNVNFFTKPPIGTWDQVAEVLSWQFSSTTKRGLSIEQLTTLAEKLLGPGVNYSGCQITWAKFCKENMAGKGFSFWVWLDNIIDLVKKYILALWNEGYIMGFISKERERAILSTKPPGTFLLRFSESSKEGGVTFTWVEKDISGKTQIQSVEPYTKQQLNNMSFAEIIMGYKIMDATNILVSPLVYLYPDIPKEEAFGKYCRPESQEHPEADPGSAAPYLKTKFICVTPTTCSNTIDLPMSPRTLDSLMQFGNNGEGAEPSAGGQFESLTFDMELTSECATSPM

As to `C=CCOC(=O)C(C)(C)OC(=O)c1cc(-n2c(=O)cc(C(F)(F)F)n(C)c2=O)ccc1Cl`, the call in experiment [1], in [2], in experiment [3], in experiment [4], in experiment [5] and in [6] was inactive. In addition, the outcome in experiment [7] is “inactive”; in experiment [8], “inactive”; with MYC, MYC (gene 4609), “inactive”; in experiment [9], “inactive”; in experiment [10] it was “inactive”; in [11], “inactive”. In addition, the compound was classed as inactive in [12], in experiment [13], in experiment [14], in [15], in experiment [16] and in [17]. The result in experiment [18] was inactive.

Consider `Cc1nc(N(C)C)nc(OC(=O)N(C)C)c1C`, for which the call in experiment [1], in experiment [2], in [3], in experiment [4], in experiment [5] and in [6] was inactive. Further, the outcome in experiment [7] is “inactive”; in experiment [8], “inactive”; with MYC, MYC (gene 4609), “inactive”; in experiment [9] it was “inactive”; in experiment [10] it was “inactive”; in experiment [11] it was “inactive”. The result in experiment [12], in [13], in experiment [14], in experiment [15], in experiment [16] and in experiment [17] was inactive. Further, the outcome in experiment [18] was inactive.

Take `CCOP(=S)(OCC)Oc1nc(Cl)n(C(C)C)n1`: the AC50 in [1] is 12.2 µM (active); in experiment [6], 64.7 µM (active); in experiment [13], 12.2 µM (active); in experiment [14], 1.82 µM (active). In addition, the call in experiment [2], in experiment [3], in [4], in [5], in experiment [7] and in experiment [8] was inactive. The outcome is “inactive” with MYC, MYC (gene 4609); “inactive” in [9]; “inactive” in experiment [10]; “inactive” in experiment [11]; “inactive” in experiment [12]; “inactive” in experiment [15]. The compound was called inactive in [16], in [17] and in experiment [18].
